Experiment [1] can be described thus: antimalarial activity against Dd2 strain (AID 2302;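 active = growth inhibition above 50% at the single 2 µM test dose, taken to imply half-maximal potency below 2 µM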;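 also: 0% = DMSO untreated growth and 100% = chloroquine plus artemisinin killed control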). The conditions noted are these: P. falciparum Dd2 in RBCs, LDH growth readout, 72 h; at 2 µM; stronger effect = higher value.
A short description of experiment [2]: HepG2 cytotoxicity, primary screen, cytotoxicity control for P. falciparum antimalarial project, cell-based, ATP luminescence (AID 2303;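 active = inhibition above 50%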;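 also: 0% = DMSO wells and 100% = digitonin-killed cells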). The conditions noted are these: HepG2 viability, 24-48 h, at 10 µM, stronger effect = higher value.
The target of experiment [3] is L-lactate dehydrogenase (Plasmodium falciparum (isolate CDC / Honduras)) (UniProt Q27743). Nature of the experiment: PfLDH activity inhibition – cell lysate, 3D7 strain, counter-screen for P. falciparum growth inhibition project (AID 2304).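 Also: 0% = vehicle and 100% = reference inhibitor.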 The conditions noted are these: P. falciparum 3D7 crude extract, LDH APAD/NBT absorbance; at 2 µM; stronger effect = higher value. (The purpose of a counterscreen is to sort out artefacts and off-target activity.)

Experiment [4] in a line: inhibition of 3D7 malaria parasite growth – strain 3D7 (AID 2306).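 Also: 0% = DMSO wells and 100% = chloroquine plus artemisinin control wells.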 Particulars: P. falciparum 3D7 erythrocytic growth, LDH absorbance, 72 h; at 2 µM; stronger effect = higher value.
The target of experiment [5] is Calcium-dependent protein kinase 1 (Plasmodium falciparum (isolate 3D7)) (UniProt P62344). Description: PfCDPK1 kinase inhibitors, biochemical, TCAMS library (AID 1159585; cut-off not given, nearly all actives have IC50 up to about 0.98 µM;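 also: inhibitors leave more ATP so luminescence rises with inhibition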). Particulars: recombinant PfCDPK1, Kinase-Glo ATP depletion luminescence. In general terms: Kinase-Glo measures the ATP left after a reaction by luminescence.
The target of experiment [6] is Plasmodium falciparum protein kinase 6 (PK6, PF3D7_1337100) (UniProt Q8IDW1). Nature of the experiment: PfPK6 kinase inhibitors, biochemical, TCAMS library (AID 1159586). The conditions noted are these: recombinant PfPK6, Kinase-Glo ATP depletion luminescence.
Experiment [7] has as its target Protein kinase 7 (PK7), Plasmodium falciparum 3D7 (PF3D7_0213400) (UniProt Q7YTF7). Description: inhibition of Plasmodium PK7 catalytic activity – biochemical, TCAMS antimalarial set, Kinase-Glo luminescence (AID 1159587). Particulars: recombinant PfPK7, Kinase-Glo ATP depletion luminescence.
Experiment [8] has as its target Calcium-dependent protein kinase 4 (Plasmodium falciparum (isolate 3D7)) (UniProt Q8IBS5). Nature of the experiment: PfCDPK4 kinase inhibitors, biochemical, TCAMS library (AID 1159588; cut-off not given, nearly all actives have IC50 up to about 0.91 µM). The conditions noted are these: recombinant PfCDPK4, Kinase-Glo ATP depletion luminescence.

Unmarked numbers belong to inactive results. For some of these results: Results with a measured potency or affinity are listed apart. Calls of active or inactive are those of the source. Unless noted, no rule for the calls is given here.

By inhibition is commonly meant the change of the read-out against control, counted positive when it falls.

Chain of L-lactate dehydrogenase (Plasmodium falciparum (isolate CDC / Honduras)) (Q27743 whole entry, looked up): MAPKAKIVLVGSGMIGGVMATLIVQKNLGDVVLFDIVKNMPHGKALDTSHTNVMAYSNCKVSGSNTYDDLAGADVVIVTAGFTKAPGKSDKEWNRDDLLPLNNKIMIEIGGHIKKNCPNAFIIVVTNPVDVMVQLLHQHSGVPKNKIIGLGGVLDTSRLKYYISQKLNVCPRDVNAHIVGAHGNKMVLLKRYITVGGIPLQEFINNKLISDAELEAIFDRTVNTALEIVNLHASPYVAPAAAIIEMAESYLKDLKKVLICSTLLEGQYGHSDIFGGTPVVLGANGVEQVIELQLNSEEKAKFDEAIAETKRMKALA
Chain of Calcium-dependent protein kinase 1 (Plasmodium falciparum (isolate 3D7)) (P62344 whole entry, looked up): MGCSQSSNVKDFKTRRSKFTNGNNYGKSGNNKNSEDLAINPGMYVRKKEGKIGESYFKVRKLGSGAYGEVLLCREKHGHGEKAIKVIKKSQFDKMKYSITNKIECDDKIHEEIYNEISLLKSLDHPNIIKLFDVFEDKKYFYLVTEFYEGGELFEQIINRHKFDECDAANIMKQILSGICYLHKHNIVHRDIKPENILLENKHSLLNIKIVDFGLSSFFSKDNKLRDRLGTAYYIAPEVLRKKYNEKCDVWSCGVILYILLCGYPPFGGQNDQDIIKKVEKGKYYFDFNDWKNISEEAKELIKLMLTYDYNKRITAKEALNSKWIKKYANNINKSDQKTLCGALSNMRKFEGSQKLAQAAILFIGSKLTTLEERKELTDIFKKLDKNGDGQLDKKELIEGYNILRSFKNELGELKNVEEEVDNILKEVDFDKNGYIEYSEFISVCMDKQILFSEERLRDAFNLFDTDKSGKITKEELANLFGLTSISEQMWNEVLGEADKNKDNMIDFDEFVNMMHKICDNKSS
Chain of Calcium-dependent protein kinase 4 (Plasmodium falciparum (isolate 3D7)) (Q8IBS5 whole entry, looked up): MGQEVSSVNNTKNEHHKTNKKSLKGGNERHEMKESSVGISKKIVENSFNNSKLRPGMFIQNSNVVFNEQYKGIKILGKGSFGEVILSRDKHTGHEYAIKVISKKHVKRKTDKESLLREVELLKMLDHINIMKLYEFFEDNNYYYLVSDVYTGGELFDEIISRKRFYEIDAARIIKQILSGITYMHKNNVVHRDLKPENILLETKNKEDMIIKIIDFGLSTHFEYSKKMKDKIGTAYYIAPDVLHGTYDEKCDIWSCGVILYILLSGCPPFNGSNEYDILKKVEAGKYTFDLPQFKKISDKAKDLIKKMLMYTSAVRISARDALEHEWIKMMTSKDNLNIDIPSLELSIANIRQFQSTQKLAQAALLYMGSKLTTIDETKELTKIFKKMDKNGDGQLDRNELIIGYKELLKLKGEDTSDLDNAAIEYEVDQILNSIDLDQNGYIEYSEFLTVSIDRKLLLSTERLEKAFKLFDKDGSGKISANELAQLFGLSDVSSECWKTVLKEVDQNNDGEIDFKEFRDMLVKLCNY
Chain of Protein kinase 7 (PK7), Plasmodium falciparum 3D7 (PF3D7_0213400) (Q7YTF7 1-343): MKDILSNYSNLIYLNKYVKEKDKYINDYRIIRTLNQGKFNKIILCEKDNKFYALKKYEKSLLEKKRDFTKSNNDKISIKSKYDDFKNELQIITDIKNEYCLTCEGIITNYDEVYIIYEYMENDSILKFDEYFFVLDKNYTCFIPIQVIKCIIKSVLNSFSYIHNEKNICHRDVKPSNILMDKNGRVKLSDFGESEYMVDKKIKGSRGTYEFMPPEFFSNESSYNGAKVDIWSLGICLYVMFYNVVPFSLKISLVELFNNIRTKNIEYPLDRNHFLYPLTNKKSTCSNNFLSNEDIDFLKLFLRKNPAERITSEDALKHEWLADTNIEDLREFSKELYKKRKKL
Chain of Plasmodium falciparum protein kinase 6 (PK6, PF3D7_1337100) (Q8IDW1 1-305): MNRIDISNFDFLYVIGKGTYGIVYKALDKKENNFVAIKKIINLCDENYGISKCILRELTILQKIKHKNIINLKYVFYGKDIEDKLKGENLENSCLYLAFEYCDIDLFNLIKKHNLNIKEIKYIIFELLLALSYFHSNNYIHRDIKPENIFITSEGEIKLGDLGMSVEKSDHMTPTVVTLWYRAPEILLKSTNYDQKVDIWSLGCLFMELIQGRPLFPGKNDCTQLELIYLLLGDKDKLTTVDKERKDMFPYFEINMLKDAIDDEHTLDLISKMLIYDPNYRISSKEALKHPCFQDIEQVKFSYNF

With `Cc1cccc2[nH]c(-c3ccc(-c4cccc(CN5CCCCC5)c4)s3)nc12`, the growth inhibition in experiment [1] was 92% (active); in experiment [4], 100% (active). Besides, the results for the inhibition in experiment [2] and in experiment [3] were 11% and -2%, respectively. Besides, the outcome in experiment [5], in experiment [6], in experiment [7] and in experiment [8] was inactive.
As to `CN1CCC(C(=O)N(Cc2ccc(-c3ccc(CNCCc4ccccc4)cn3)cc2)C2Cc3ccccc3C2)CC1`, the results for the growth inhibition in experiment [1] and in experiment [4] were 97% (active) and 88% (active), respectively. Further, the inhibition in experiment [2] was 65% (active); in experiment [3], -2%. Further, the result in experiment [5], in experiment [6], in experiment [7] and in experiment [8] was inactive.
Consider `COc1ccc2c(NN=Cc3ccccc3)cc(C)nc2c1`, for which the growth inhibition in experiment [1] is 49%; in experiment [4], 100% (active). Moreover, the inhibition in experiment [2] and in experiment [3] was -2% each time. For the same molecule, the result in experiment [5], in experiment [6], in experiment [7] and in experiment [8] was inactive.
As for `CC[C@H](NC(=O)c1c(CN2CCC(N3CCCCC3)CC2)c(-c2ccccc2)nc2c(Cl)c(O)ccc12)c1ccccc1`, the growth inhibition in experiment [1] was 66% (active); in experiment [4], 101% (active). For the same molecule, the inhibition in experiment [2] is -1%; in experiment [3], -3%. The outcome in experiment [5], in experiment [6], in experiment [7] and in experiment [8] was inactive.
In the case of `CCN(CC)S(=O)(=O)c1cc(-c2ccc(=O)n(CC(=O)c3ccc(C)cc3)n2)ccc1C`, the growth inhibition was 66% (active) in experiment [1] and 86% (active) in experiment [4]. Moreover, the inhibition in experiment [2] was 6%; in experiment [3], -3%. In addition, the outcome in experiment [5], in experiment [6], in experiment [7] and in experiment [8] was inactive.
With `CCNc1cc(C(=O)N[C@@H](Cc2ccccc2)[C@H](O)CNC23CCC(CC2)CC3)cc(N2CCCCS2(=O)=O)c1`, the growth inhibition in experiment [1] was 98% (active); in experiment [4] it was 99% (active). Moreover, the inhibition in experiment [2] was 10%; in experiment [3], 4%. The outcome in experiment [5], in experiment [6], in experiment [7] and in experiment [8] was inactive.
Take `CN(C)CCOc1cc(NC(=O)Nc2cccc3c(-c4ccncc4)cccc23)ccc1I`: the figures for the growth inhibition in experiment [1] and in experiment [4] were 28% and 100% (active), respectively. For the same molecule, the inhibition is 20% in experiment [2] and 0% in experiment [3]. Moreover, the outcome in experiment [5], in experiment [6], in experiment [7] and in experiment [8] was inactive.
As for `Cc1cc(C)c(C(=O)Nc2n[nH]c3nnc(-c4cccc(F)c4F)cc23)c(C)c1`, the growth inhibition is -4% in experiment [1] and 90% (active) in experiment [4]. Also, the inhibition in experiment [2] was -2%; in experiment [3], -4%. Besides, the result in experiment [5], in experiment [6], in experiment [7] and in experiment [8] was inactive.
As for `CCCCc1ccc(-c2c(N)nc(N)nc2CC)cc1`, the values for the growth inhibition in experiment [1] and in experiment [4] were 0% and 95% (active), respectively. Moreover, the results for the inhibition in experiment [2] and in experiment [3] were 63% (active) and -1%, respectively. Besides, the outcome in experiment [5], in experiment [6], in experiment [7] and in experiment [8] was inactive.
As for `COc1ccc2ccccc2c1CCCCN1CCN(CC(c2ccc(F)cc2)N2CCN(C3CCCC3)CC2)CC1` (stereo not given), the figures for the growth inhibition in experiment [1] and in experiment [4] were 51% (active) and 88% (active), respectively. In addition, the results for the inhibition in experiment [2] and in experiment [3] were 88% (active) and 6%, respectively. The outcome in experiment [5], in experiment [6], in experiment [7] and in experiment [8] was inactive.
In the case of `Cc1cc(=O)c(C2CCC(c3ccc(Cl)cc3)CC2)c(C)[nH]1` (stereo not given), the growth inhibition in experiment [1] is 70% (active); in experiment [4], 88% (active). Further, the inhibition is -13% in experiment [2] and 0% in experiment [3]. Moreover, the result in experiment [5], in experiment [6], in experiment [7] and in experiment [8] was inactive.
With `O=C(NC1CCN(Cc2ccc3c(c2)OCCO3)CC1)c1ccc(-c2cccc(Cl)c2)s1`, the growth inhibition was 9% in experiment [1] and 93% (active) in experiment [4]. Besides, the inhibition in experiment [2] was 46%; in experiment [3], -5%. For the same molecule, the result in experiment [5], in experiment [6], in experiment [7] and in experiment [8] was inactive.
Turning to `Cc1cc(N2CCCC2)nc(/N=C(\N)Nc2cccc(C(F)(F)F)c2)n1`, the growth inhibition was 100% (active) in experiment [1] and 101% (active) in experiment [4]. Also, the figures for the inhibition in experiment [2] and in experiment [3] were 33% and 1%, respectively. In addition, the outcome in experiment [5], in experiment [6], in experiment [7] and in experiment [8] was inactive.
For `CCOCCCNc1nc2cc(OC)c(OC)cc2c2nc(-c3ccccc3)nn12`, the growth inhibition is 98% (active) in experiment [1] and 96% (active) in experiment [4]. Further, the inhibition was 10% in experiment [2] and -3% in experiment [3]. In addition, the result in experiment [5], in experiment [6], in experiment [7] and in experiment [8] was inactive.
Turning to `Cc1cc(NC(=O)NCCN2CCC(NC(=O)c3cccc(Br)c3)C2)c2ccccc2n1` (stereo not given), the growth inhibition in experiment [1] is 60% (active); in experiment [4], 100% (active). In addition, the inhibition in experiment [2] was -2%; in experiment [3], -1%. Moreover, the result in experiment [5], in experiment [6], in experiment [7] and in experiment [8] was inactive.
With `Cc1nc(N=C(N)N)nc2ccc(C(C)(C)C)cc12`, the growth inhibition in experiment [1] is 91% (active); in experiment [4], 96% (active). For the same molecule, the inhibition in experiment [2] was 4%; in experiment [3], -1%. In addition, the result in experiment [5], in experiment [6], in experiment [7] and in experiment [8] was inactive.
Take `Clc1cc2c(Nc3ccc(Oc4ccccc4)cc3)ccnc2cc1-c1ccc(CNCCN2CCOCC2)o1`: the growth inhibition was 89% (active) in experiment [1] and 100% (active) in experiment [4]. The inhibition in experiment [2] was -2%; in experiment [3], -4%. For the same molecule, the outcome in experiment [5], in experiment [6], in experiment [7] and in experiment [8] was inactive.
With `CC(C)NCc1ccc(-c2cccc(NC(=O)c3ccc(C#N)cc3)c2)cc1`, the growth inhibition is 19% in experiment [1] and 100% (active) in experiment [4]. Moreover, the inhibition was 8% in experiment [2] and 4% in experiment [3]. Also, the result in experiment [5], in experiment [6], in experiment [7] and in experiment [8] was inactive.
Take `N#Cc1ccc2c(c1)CCN(CCC1CCC(NC(=O)Nc3cnc4ccccc4c3)CC1)C2` (stereo not given): the growth inhibition in experiment [1] is 9%; in experiment [4] it was 93% (active). The figures for the inhibition in experiment [2] and in experiment [3] were 14% and 6%, respectively. Further, the result in experiment [5], in experiment [6], in experiment [7] and in experiment [8] was inactive.
Turning to `CN1CCC(Oc2cc(NC(=O)Nc3ccc(-c4ccncc4)c(C(F)(F)F)c3)ccc2Cl)CC1`, the growth inhibition in experiment [1] was 92% (active); in experiment [4] it was 100% (active). The inhibition in experiment [2] is 30%; in experiment [3], -1%. For the same molecule, the outcome in experiment [5], in experiment [6], in experiment [7] and in experiment [8] was inactive.

The values above are taken from PubChem BioAssay.
